PubChem BioAssay AID1259324 (C. David Weaver Laboratory, Vanderbilt University, 2017)
The whole screen tested about 34,000 compounds, of which fewer than 10 were called active.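 How the source made its calls: active means primary screen hit, no activity in plain HEK293 cells, and in GIRK2-only cells above 5% efficacy rising with concentration; inactive means the rest, including fluorescent compounds.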 A selection follows.

Target: G protein-activated inward rectifier potassium channel 2 (Homo sapiens) (UniProt P48051)
Sequence (P48051 whole entry, looked up): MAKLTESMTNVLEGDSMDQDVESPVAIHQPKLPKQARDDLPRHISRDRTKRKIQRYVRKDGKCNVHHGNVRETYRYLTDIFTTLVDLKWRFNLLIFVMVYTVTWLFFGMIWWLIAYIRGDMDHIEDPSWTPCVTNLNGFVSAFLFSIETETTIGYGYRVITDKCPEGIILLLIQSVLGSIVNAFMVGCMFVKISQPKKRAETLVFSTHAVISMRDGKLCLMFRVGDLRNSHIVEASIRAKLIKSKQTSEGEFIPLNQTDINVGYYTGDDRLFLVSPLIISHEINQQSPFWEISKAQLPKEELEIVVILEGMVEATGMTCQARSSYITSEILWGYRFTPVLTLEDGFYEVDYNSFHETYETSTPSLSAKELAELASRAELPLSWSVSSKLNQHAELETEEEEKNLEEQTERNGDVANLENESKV
Assay: GIRK2 activation atop partial GPCR stimulation – cell-based, HEK293, thallium flux, summary (AID 1259324)
Settings: HEK293 GIRK2/NPY4 cells, thallium flux fluorescence

outcome, inactive:
COc1ccc(NC(=O)c2ccc(C(F)(F)F)cc2)cc1N1CCCC1=O, O=C(NC1CC(=O)N(C2CC2)C1)c1ccc(-n2cccc2)cc1 (stereo not given), O=C(c1cccc(Cl)c1)N1CCOC(c2ccc(C(F)(F)F)cc2)C1 (stereo not given), CC1CCN(C(=O)CN2CCN(c3nccn3-c3cccc(Cl)c3)CC2)CC1, COc1cccc(C(=O)NNC(=O)c2ccc(=O)n(Cc3ccccc3)c2)c1OC, O=C(NCCCO)C(=O)Nc1ccc2c(c1)OCCO2, O=C(CSc1nc2ccsc2c(=O)n1CCc1ccccc1)Nc1ccccc1F, COCCNc1oc2c(c1-c1ccc([N+](=O)[O-])cc1)c(=O)oc1ccc(C)cc12, O=C(CN1CCOCC1)Nc1ccccc1-c1nc2ccccc2[nH]c1=O, O=S1(=O)CCC(n2nc(-c3ccco3)cc2NS(=O)(=O)c2cccc(Cl)c2)C1 (stereo not given), CC(C)(C)OC(=O)C1=NN(c2ccc(Cl)cc2)c2ncccc2S1(=O)=O, CCn1nnc2c(NCc3ccccc3OC)ncnc21, Cc1ccc(C(CNC(=O)C(=O)NCc2ccccc2)N2CCOCC2)cc1 (stereo not given), CS(=O)(=O)N1CCN(CCNC(=O)c2ccc([N+](=O)[O-])o2)CC1, O=C(NCc1cccs1)C(=O)NCC1CCN(C(=O)/C=C/c2ccco2)CC1, O=C(NCc1cccs1)C(=O)NCC1CCCO1 (stereo not given), COc1ccc(OC)c(CNC(=O)c2snc(-c3cccc(F)c3)c2N)c1, COc1ccc(CCNC(=O)COc2ccccc2Br)cc1OC, COc1cc(C)c(C)cc1S(=O)(=O)N1CCN(c2ccc(-c3cccnc3)nn2)CC1, COc1ccc(S(=O)(=O)CCCC(=O)Nc2nc(-c3ccc([N+](=O)[O-])cc3)cs2)cc1, Cc1nc(NCCNC(=O)Nc2ccccc2)cc(-n2cccn2)n1, CCN1CCc2nc(-c3ccccc3)n(CC(=O)Nc3cc(OC)cc(OC)c3)c(=O)c2C1, O=C(NCCC1=CCCCC1)C(=O)Nc1cccc(N2CCCCC2=O)c1, O=C(CN1CC(c2nc(-c3ccsc3)no2)C1)NCCc1ccccc1, Cc1nn(-c2nc(C)c(C)c(=O)[nH]2)c(C)c1CCC(=O)Nc1ccc(C(F)(F)F)cc1, O=C(Cc1ccc(NS(=O)(=O)C2CC2)cc1)NCC(F)(F)F, O=C(Cc1csc(-n2cccc2)n1)Nc1nc2ccccc2s1, Cc1cccc(NC(=O)N2CCN(c3ccc4nnc(C5CC5)n4n3)CC2)c1C, CCOc1ccc2nc(NC(=O)Cn3cnc(C(C)C)cc3=O)sc2c1, Cc1ccc(-n2ccnc2N2CCN(C(=O)c3ccccc3)CC2)cc1, CS(=O)(=O)N1CCC(C(=O)Nc2nc3ccc(F)cc3s2)CC1, Cc1nc(-c2cccc(NC(=O)Cc3c(C)[nH]c(=O)[nH]c3=O)c2)cs1, COc1cc(COCC2CCN(C(=O)/C=C/c3ccccc3Cl)CC2)cc(OC)c1, O=C(c1ccc([N+](=O)[O-])o1)N1CCN(Cc2nnnn2-c2ccc(F)c(F)c2)CC1, CC(C)(C)CN(C(=O)c1ccco1)c1ccncc1, COc1ccccc1CNC(=O)C1CN(C(C)=O)C1, Cc1ccccc1C(=O)NCCNC(=O)c1ccc(NC(=O)C(C)C)cc1, O=C(Nc1cccs1)N1CCN(c2ccc(-c3ccco3)nn2)CC1, CC(C)CCn1nc2ccc(S(=O)(=O)N3CCOCC3)cn2c1=O, Cn1nnc2c(N3CCN(C(=O)NCCOc4ccccc4)CC3)ncnc21, COc1ccc(NC(=O)C(=O)NCCC(c2ccccc2)c2ccccc2)c(OC)c1, Cc1ccc(Nc2ccc(NC(=O)/C=C/c3ccccc3)cc2)nn1, CCOc1cccc2sc(N(CCN3CCOCC3)C(=O)c3ccco3)nc12, COc1ccc(C=O)cc1Cn1c(=O)n(CCCCC(=O)NCC(C)C)c(=O)c2ccccc21, COc1cc(OC)cc(-n2c(-c3ccco3)nc3nc4ccccc4nc32)c1, Cc1ccc2nc(C3CC(=O)N(c4ccccc4)C3)[nH]c2c1 (stereo not given), COc1ccc(CCNC(=O)Cn2nc(-c3ccc(Cl)cc3)ccc2=O)cc1, O=C(NN1CCOCC1)c1ccc(N2CCC(Cc3ccccc3)CC2)nn1, CS(=O)(=O)N1CCCCC1C(=O)Nc1nc(-c2ccccn2)cs1 (stereo not given), O=C(NCCCN1CCOC(c2ccccc2)C1)c1cc2ccccc2oc1=O (stereo not given), COc1ccc(NC(=O)NCC(C)(O)C2CC2)cc1OC (stereo not given), CSc1cccc(NC(=O)NCCNc2cc(-n3cccn3)ncn2)c1, CSc1ccccc1CN1CCC(CNC(=O)c2ccc(S(=O)(=O)N(C)C)cc2)CC1, COc1ccc(N2C(=O)CN(CCC3=CCCCC3)C3CS(=O)(=O)CC32)cc1Cl (stereo not given), COc1cc(NC(=O)CSC2=NC3(CCCC3)N=C2c2ccccc2)cc(OC)c1, Cc1ccc(N2CC(C(=O)NCC3CCN(S(=O)(=O)C4CC4)CC3)CC2=O)cc1C (stereo not given), Cc1cc(-c2nnc(NC(=O)C(c3ccccc3)c3ccccc3)o2)nn1C, CCOC(=O)CNC(=O)C1COCC(=O)N1Cc1ccccc1 (stereo not given), COc1ccc(CCNC(=O)CCc2sc(C)nc2-c2cccs2)cc1, O=S(=O)(N1CCCCCC1)N1CCN(c2ccccc2F)CC1, CCOC(=O)c1cn[nH]c1S(=O)(=O)NCc1ccccn1, CSc1cccc(-n2nnc(C(=O)OCc3nc(-c4ccccc4)oc3C)c2C)c1, CN(C)C(CNC(=O)C(C)(C)C)c1ccccc1Cl (stereo not given), CC(C)CCn1nc2ccc(S(=O)(=O)N3CCCCC3)cn2c1=O, COc1ccc(NC(=O)Cn2cc(-c3ccccc3)c(N(C)C)n2)cc1OC, Cc1cc(NC(=O)C(=O)c2c(C)[nH]c3ccccc23)n(-c2nc(-c3cccs3)cs2)n1, COc1ccc(NC(=O)c2ccccc2SC)cc1N1CCCCC1=O, Cc1cc(-c2nnc(NC(=O)c3ccc(S(=O)(=O)N4CCCC4)cc3)o2)n(C)n1, COC(=O)c1ccc(OC)cc1CN1C(=O)N(c2cc(F)ccc2F)S(=O)(=O)c2ccccc21, Cc1ccc(Nc2ccc(NC(=O)c3ccc(Br)o3)cc2)nn1, Cc1csc(NC(=O)CSc2nc(=O)n(N3CCN(C)CC3)c3c2CCC3)n1, Cc1nnc(CNC(=O)C(C)n2nnc3ccccc3c2=O)o1 (stereo not given), O=C(NCCN1CCOCC1)C(=O)NCC(F)(F)F, CC(=O)N1CCN(S(=O)(=O)c2ccc(C(=O)NCc3cccnc3)cc2)CC1, COc1cc(C(=O)Nc2ccc3c(c2)N(C(=O)C2CC2)CCC3)cc(OC)c1OC, CC(Sc1ccnc2c1c(=O)n(C)c(=O)n2C)C(=O)O (stereo not given), Cn1nc(NC(=O)C(C)(C)Oc2ccc(Cl)cc2)c2c1NC(=O)CC2c1ccco1 (stereo not given), CS(=O)(=O)c1ccc(NC(=O)c2ccc(Cl)c(S(=O)(=O)N3CCOCC3)c2)cc1, CCOC(=O)Nc1nc(CC(=O)Nc2ccc(OC)cc2)cs1, O=C(NCc1ccc(Cl)cc1)C(=O)NCC1CCN(C(=O)c2cccnc2)CC1, Cc1cc(S(=O)(=O)NCC(O)c2ccc(C(F)(F)F)cc2)ccc1F (stereo not given), Cc1ccc(Oc2ccc(N(C)C(=O)c3cccc(F)c3)cc2)nn1, CCOc1ccc(-c2cc(=O)n(CCCC(=O)Nc3cc(C)ns3)cn2)cc1, Cc1noc(C)c1S(=O)(=O)N1CCN(Cc2nc(-c3ccco3)cs2)CC1, CC1CCN(c2oc(-c3ccc(S(=O)(=O)N(C)Cc4ccccc4)cc3)nc2C#N)CC1, O=C(NCC1CCN(S(=O)(=O)C2CC2)CC1)c1ccccn1, CCOC(=O)C(CC)Sc1ccnc2c1c(=O)n(C)c(=O)n2C (stereo not given), CN1CCN(C(CNC(=O)C(=O)NCc2ccc(Cl)cc2)c2cccn2C)CC1 (stereo not given), CCN1CCc2nc(-c3ccccc3)n(CC(=O)Nc3cccc(Cl)c3C)c(=O)c2C1, CC(C)C(=O)N1CCCc2ccc(NC(=O)C(=O)NCCCc3ccccc3)cc21, CCOc1ccc(NS(=O)(=O)c2cccc(OC)c2)cc1, COc1cc(S(=O)(=O)N2CCN(CCO)CC2)ccc1Cl, O=C(N1CCC(c2cccs2)CC1)C1(c2ccc(F)cc2)CC1, CS(=O)(=O)N1CCN(Cc2nnnn2-c2ccc(F)cc2)CC1, CCn1c(SCC(=O)N(C)c2ccccc2)nnc1-c1cn(C)nc1OC, O=C(NCCN1CCC(c2cccs2)CC1)C(=O)Nc1ccc2c(c1)OCO2, CCCNC(=O)C(=O)Nc1c2c(nn1C(C)(C)C)CSC2, O=C(Nc1ccc(Cl)cc1)N1CCC2(CC1)NC(=O)N(CCOc1ccccc1)C2=O, O=C(CCn1ccc(=O)[nH]c1=O)N1CCN(c2ccc(-c3ccccn3)nn2)CC1, Cn1cnc2cc(OC(=O)c3ccc(=O)[nH]n3)ccc21, O=C(Cc1ccc2c(c1)OCO2)Nc1nnc(-c2ccc(Br)s2)o1, CC1(C)Cc2cccc(OCCCS(=O)(=O)N3CCCCC3)c2O1, O=C(Cn1cnc(-c2cccs2)cc1=O)NCCOc1ccc(F)cc1, COC(=O)c1ccc(-c2csc(NC(=O)CS(=O)(=O)Cc3ccccc3)n2)cc1, Cc1cccc(C(=O)Nc2cc(-c3ccco3)nn2-c2nc(C)cc(=O)[nH]2)c1
